# Test results published in paper PMC7862700, “An all-to-all approach to the identification of sequence-specific readers for epigenetic DNA modifications on cytosine”.
# Legend:
# Assay in all cases: DAPPL (digital affinity profiling via proximity ligation, sequencing); 10 mM Tris-HCl pH 7.5, 50 mM NaCl, 1 mM DTT, 4% glycerol, room temperature, 30 min; GST-TFs on glutathione beads, 16-mer random dsDNA library, 0.1% formaldehyde crosslink after washing; high values mean tight binding
# FLI1 = molecular target: T1, FLI1 (Homo sapiens, UniProt Q01543 1-452); settings: protein: recombinant; tags: N-terminal GST; dsDNA, one strand shown
# T1 sequence: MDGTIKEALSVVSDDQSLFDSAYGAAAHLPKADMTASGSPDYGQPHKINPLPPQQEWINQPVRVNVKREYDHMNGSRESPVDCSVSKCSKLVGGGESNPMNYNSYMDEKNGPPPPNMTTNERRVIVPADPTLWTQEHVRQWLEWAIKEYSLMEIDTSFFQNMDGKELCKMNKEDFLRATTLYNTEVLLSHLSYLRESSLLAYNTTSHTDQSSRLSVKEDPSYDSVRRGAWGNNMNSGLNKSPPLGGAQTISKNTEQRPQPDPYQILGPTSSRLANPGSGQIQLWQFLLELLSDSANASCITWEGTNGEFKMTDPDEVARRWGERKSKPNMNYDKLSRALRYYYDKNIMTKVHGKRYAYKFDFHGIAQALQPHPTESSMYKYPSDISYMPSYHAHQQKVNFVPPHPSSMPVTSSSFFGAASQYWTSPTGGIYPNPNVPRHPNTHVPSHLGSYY
# How it was run: (§1)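 A tag-only sample was pooled with DNA-barcoded human transcription factors that had been expressed in yeast as GST fusions and captured on glutathione beads. The pools were incubated for 30 min at room temperature with 200 nmole of a random double-stranded 16-mer DNA library in Tris/NaCl/DTT/glycerol buffer, then washed, crosslinked with 0.1% formaldehyde, proximity-ligated (BsaI/T4 ligase, 1 h, 37 °C), PCR-amplified and sequenced on an Illumina NextSeq500. Binding signal is each hexamer's read frequency for a factor divided by its frequency for the tag-only sample.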
# ELK1 = molecular target: T2, ELK1 (Homo sapiens, UniProt P19419 1-428); settings: protein: recombinant; tags: N-terminal GST; dsDNA, one strand shown
# T2 sequence: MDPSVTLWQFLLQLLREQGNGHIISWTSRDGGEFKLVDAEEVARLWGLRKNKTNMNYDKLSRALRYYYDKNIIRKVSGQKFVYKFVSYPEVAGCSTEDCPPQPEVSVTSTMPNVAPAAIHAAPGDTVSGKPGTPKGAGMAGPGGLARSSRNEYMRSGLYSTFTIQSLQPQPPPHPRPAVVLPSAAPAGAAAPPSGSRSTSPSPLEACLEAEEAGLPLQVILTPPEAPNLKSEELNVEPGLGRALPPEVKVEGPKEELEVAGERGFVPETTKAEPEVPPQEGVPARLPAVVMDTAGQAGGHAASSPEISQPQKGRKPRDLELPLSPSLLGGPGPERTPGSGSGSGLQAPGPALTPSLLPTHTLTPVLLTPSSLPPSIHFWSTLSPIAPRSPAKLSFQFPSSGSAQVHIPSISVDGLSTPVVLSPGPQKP
# How it was run: as §1
# GABPA = molecular target: T3, GABPA (Homo sapiens, UniProt Q06546 1-454); settings: protein: recombinant; tags: N-terminal GST; dsDNA, one strand shown
# T3 sequence: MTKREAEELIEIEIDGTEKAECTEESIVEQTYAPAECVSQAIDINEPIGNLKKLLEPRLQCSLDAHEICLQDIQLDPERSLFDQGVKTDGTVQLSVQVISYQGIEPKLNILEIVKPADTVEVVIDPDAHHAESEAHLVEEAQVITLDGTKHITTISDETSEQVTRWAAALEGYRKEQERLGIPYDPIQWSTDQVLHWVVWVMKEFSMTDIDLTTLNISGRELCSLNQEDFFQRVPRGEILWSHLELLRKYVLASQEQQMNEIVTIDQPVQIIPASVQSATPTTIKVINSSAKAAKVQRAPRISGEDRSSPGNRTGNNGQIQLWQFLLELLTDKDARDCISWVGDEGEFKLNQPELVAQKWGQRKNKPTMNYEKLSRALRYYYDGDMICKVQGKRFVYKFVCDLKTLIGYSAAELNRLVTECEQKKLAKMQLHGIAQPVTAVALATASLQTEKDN
# How it was run: as §1
# ERG = molecular target: T4, ERG (Homo sapiens, UniProt P11308 1-479); settings: protein: recombinant; tags: N-terminal GST; dsDNA, one strand shown
# T4 sequence: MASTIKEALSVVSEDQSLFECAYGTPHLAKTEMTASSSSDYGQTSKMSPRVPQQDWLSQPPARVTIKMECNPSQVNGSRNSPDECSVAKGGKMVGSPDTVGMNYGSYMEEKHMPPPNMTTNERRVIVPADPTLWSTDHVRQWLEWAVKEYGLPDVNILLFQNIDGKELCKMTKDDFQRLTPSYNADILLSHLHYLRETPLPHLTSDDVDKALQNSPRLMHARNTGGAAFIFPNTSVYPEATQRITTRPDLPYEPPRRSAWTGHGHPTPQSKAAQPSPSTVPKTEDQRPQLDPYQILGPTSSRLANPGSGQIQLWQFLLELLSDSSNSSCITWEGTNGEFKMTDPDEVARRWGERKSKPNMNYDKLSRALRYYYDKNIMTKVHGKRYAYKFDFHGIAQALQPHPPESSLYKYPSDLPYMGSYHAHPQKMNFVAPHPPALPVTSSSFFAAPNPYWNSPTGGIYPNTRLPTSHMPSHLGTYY
# How it was run: as §1
# ELF1 = ELF1 (Homo sapiens, UniProt P32519 1-619); settings: protein: recombinant; tags: N-terminal GST; dsDNA, one strand shown
# ELF1, sequence (P32519 whole entry): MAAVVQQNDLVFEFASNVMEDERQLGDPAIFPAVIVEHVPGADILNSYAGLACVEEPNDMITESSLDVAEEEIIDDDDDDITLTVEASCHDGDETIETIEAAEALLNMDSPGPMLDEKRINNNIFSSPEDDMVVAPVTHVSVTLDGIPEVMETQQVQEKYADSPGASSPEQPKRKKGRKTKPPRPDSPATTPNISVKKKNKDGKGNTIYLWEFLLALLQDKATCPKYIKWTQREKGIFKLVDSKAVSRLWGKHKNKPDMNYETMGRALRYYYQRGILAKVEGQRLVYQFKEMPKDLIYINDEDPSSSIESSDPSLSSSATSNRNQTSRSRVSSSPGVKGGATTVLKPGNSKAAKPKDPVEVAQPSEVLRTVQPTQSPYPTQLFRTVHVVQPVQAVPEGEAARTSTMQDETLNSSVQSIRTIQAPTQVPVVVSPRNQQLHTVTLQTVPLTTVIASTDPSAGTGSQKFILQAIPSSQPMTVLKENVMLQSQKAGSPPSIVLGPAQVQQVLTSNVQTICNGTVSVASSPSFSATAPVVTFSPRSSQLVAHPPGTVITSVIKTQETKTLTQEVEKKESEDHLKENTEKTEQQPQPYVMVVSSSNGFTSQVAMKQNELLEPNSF
# How it was run: as §1
# EHF = molecular target: T5, EHF (Homo sapiens, UniProt Q9NZC4 1-300); settings: protein: recombinant; tags: N-terminal GST; dsDNA, one strand shown
# T5 sequence: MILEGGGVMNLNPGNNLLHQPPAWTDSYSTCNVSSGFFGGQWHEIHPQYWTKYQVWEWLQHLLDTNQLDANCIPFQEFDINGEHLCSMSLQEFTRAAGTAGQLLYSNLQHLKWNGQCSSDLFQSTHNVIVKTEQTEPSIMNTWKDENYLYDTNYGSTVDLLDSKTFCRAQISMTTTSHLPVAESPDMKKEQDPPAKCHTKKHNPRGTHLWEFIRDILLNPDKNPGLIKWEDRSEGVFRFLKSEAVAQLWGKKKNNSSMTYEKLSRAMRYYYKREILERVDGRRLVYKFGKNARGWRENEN
# How it was run: as §1
# SPI1 = SPI1 (Homo sapiens, UniProt P17947 1-270); settings: protein: recombinant; tags: N-terminal GST; dsDNA, one strand shown
# How it was run: as §1
# SPIB = SPIB (Homo sapiens, UniProt Q01892 1-262); settings: protein: recombinant; tags: N-terminal GST; dsDNA, one strand shown
# SPIB, sequence (Q01892 whole entry): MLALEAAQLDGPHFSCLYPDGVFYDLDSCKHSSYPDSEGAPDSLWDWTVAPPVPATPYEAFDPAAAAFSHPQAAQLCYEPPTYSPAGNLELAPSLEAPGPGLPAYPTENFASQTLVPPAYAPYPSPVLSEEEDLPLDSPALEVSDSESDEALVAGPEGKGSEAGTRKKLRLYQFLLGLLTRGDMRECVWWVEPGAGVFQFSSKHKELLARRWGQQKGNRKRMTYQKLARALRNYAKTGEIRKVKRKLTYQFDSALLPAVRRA
# How it was run: as §1
# ELK3 = molecular target: T6, ELK3 (Homo sapiens, UniProt P41970 1-407); settings: protein: recombinant; tags: N-terminal GST; dsDNA, one strand shown
# T6 sequence: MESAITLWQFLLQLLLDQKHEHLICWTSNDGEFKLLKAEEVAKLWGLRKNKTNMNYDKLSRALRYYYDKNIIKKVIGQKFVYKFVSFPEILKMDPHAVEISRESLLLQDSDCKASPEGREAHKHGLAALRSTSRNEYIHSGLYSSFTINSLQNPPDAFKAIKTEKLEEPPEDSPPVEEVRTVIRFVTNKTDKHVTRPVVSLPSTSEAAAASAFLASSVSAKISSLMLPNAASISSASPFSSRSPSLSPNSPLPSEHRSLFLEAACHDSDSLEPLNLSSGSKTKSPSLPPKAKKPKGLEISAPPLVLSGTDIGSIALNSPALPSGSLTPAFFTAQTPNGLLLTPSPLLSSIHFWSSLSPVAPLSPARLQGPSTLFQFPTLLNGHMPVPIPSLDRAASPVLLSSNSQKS
# How it was run: as §1
# FEV = molecular target: T7, FEV (Homo sapiens, UniProt Q99581 1-238); settings: protein: recombinant; tags: N-terminal GST; dsDNA, one strand shown
# T7 sequence: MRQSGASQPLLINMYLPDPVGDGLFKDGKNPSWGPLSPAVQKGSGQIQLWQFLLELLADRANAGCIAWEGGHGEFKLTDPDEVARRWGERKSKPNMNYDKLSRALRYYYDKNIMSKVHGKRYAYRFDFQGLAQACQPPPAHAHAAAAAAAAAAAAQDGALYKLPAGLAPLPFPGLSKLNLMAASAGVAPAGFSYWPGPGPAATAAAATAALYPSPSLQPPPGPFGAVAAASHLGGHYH
# How it was run: as §1
# ETV5 = ETV5 (Homo sapiens, UniProt P41161 1-510); settings: protein: recombinant; tags: N-terminal GST; dsDNA, one strand shown
# ETV5, sequence (P41161 whole entry): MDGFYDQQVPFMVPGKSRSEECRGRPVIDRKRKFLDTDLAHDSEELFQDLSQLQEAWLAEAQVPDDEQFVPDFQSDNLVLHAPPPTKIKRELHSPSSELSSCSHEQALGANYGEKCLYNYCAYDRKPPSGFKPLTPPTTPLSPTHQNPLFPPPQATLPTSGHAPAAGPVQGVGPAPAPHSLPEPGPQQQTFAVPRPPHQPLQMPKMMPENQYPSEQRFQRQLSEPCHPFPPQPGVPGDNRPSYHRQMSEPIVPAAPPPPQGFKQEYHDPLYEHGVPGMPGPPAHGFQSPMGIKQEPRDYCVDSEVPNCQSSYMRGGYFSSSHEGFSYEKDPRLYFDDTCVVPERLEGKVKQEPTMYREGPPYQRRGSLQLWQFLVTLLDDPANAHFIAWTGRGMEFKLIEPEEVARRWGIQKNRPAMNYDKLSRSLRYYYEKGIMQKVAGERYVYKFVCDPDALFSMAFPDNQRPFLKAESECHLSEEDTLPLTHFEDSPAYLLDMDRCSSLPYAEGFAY
# How it was run: as §1
# HSF1 = HSF1 (Homo sapiens, UniProt Q00613 1-529); settings: protein: recombinant; tags: N-terminal GST; chain copies: 3; dsDNA, one strand shown
# HSF1, sequence (Q00613 whole entry): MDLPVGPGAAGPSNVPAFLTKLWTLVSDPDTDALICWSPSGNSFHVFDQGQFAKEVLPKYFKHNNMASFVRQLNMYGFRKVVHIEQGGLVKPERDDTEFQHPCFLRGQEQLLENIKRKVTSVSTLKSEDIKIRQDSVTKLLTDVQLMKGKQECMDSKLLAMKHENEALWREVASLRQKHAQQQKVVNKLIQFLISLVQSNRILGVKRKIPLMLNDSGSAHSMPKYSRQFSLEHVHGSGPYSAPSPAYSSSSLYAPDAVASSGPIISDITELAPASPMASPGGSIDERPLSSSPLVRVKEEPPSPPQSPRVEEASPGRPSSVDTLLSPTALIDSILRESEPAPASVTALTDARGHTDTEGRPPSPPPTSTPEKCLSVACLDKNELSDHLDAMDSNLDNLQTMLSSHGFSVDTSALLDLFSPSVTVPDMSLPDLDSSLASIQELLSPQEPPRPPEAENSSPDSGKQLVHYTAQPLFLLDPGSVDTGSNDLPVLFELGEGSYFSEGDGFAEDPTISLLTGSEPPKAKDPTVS
# How it was run: as §1
# SPIC = molecular target: T8, SPIC (Homo sapiens, UniProt Q8N5J4 1-248); settings: protein: recombinant; tags: N-terminal GST; dsDNA, one strand shown
# T8 sequence: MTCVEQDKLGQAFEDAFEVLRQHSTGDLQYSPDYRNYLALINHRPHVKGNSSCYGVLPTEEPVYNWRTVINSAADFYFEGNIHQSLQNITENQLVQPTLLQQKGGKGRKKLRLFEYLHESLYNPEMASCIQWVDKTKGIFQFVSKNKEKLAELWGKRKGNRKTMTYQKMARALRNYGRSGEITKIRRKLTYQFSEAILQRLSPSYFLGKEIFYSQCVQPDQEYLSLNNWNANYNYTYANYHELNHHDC
# How it was run: as §1
# ELF4 = ELF4 (Homo sapiens, UniProt Q99607 1-663); settings: protein: recombinant; tags: N-terminal GST; dsDNA, one strand shown
# ELF4, sequence (Q99607 whole entry): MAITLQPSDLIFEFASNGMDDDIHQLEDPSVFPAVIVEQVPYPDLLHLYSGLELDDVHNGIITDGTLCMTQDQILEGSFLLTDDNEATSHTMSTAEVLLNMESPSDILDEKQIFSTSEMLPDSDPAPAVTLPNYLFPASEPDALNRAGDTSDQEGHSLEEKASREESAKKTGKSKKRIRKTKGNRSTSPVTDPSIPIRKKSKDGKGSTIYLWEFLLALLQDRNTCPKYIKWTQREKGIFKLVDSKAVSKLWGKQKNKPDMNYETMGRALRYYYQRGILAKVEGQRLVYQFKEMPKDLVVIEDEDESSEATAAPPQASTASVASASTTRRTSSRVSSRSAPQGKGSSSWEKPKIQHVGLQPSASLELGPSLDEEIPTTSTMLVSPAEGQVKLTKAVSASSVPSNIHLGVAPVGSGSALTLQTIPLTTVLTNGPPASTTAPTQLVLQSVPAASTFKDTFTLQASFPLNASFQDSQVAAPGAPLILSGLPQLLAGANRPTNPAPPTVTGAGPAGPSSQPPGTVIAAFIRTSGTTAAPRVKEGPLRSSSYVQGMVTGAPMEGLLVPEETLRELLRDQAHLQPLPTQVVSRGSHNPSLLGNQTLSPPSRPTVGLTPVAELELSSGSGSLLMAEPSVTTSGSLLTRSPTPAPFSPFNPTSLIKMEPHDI
# How it was run: as §1
# ELK4 = molecular target: T9, ELK4 (Homo sapiens, UniProt P28324-2 1-405); settings: protein: recombinant; tags: N-terminal GST; dsDNA, one strand shown
# T9 sequence: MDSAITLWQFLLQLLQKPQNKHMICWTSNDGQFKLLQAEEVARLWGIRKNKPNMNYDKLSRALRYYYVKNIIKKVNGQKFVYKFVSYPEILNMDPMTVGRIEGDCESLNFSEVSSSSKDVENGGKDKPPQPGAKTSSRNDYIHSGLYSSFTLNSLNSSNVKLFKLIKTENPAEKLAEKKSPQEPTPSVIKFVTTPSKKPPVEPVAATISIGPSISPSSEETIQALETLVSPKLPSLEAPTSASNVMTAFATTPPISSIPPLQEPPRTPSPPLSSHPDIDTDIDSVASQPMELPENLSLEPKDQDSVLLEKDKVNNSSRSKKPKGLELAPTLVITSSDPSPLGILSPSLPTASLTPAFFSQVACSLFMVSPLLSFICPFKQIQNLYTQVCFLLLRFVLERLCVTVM
# How it was run: as §1
# ETV2 = molecular target: T10, ETV2 (Homo sapiens, UniProt O00321 1-342); settings: protein: recombinant; tags: N-terminal GST; dsDNA, one strand shown
# T10 sequence: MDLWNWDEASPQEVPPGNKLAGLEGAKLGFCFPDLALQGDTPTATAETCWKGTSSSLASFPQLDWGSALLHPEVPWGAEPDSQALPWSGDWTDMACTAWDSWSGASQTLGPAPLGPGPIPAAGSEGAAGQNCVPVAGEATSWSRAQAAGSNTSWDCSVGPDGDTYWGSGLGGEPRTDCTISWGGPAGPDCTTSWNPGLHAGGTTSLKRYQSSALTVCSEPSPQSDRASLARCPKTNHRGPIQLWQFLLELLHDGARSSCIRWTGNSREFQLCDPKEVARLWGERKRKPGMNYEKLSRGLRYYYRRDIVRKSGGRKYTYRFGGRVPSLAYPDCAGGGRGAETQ
# How it was run: as §1
# ELF3 = molecular target: T11, ELF3 (Homo sapiens, UniProt P78545 1-371); settings: protein: recombinant; tags: N-terminal GST; dsDNA, one strand shown
# T11 sequence: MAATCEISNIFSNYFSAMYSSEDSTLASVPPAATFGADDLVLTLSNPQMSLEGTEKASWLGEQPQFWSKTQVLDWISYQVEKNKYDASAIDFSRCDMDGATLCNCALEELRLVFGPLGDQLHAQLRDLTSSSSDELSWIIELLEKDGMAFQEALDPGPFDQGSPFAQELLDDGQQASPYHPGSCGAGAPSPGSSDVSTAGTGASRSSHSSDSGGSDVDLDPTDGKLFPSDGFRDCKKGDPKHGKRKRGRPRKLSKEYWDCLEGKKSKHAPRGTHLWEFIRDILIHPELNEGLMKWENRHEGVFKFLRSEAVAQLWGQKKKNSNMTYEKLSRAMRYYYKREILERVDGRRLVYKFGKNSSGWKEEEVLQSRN
# How it was run: as §1
# CRX = CRX (Homo sapiens, UniProt O43186 1-299); settings: protein: recombinant; tags: N-terminal GST; dsDNA, one strand shown
# CRX, sequence (O43186 whole entry): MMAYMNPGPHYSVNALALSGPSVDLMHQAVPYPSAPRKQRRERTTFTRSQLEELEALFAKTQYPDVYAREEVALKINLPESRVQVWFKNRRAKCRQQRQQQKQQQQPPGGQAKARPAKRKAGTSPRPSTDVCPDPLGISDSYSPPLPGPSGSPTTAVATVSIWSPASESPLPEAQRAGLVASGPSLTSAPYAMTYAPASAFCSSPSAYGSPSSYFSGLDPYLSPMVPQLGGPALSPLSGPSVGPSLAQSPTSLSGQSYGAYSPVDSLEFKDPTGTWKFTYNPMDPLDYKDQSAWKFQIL
# How it was run: as §1
# ETV1 = ETV1 (Homo sapiens, UniProt P50549 1-477); settings: protein: recombinant; tags: N-terminal GST; dsDNA, one strand shown
# ETV1, sequence (P50549 whole entry): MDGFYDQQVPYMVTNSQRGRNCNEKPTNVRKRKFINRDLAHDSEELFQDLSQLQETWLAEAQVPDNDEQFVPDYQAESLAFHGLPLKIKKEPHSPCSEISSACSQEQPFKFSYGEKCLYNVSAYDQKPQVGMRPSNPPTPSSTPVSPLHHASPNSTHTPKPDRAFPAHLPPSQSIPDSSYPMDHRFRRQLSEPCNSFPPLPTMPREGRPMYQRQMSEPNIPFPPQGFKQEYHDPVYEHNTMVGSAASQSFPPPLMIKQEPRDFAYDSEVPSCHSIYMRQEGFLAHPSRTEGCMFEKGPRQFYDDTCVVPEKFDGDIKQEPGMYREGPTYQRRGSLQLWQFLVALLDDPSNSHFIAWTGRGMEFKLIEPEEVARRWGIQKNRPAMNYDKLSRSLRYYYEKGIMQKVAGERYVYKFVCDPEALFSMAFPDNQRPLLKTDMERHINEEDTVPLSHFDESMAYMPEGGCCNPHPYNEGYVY
# How it was run: as §1
sequence,measurement,setting,value
TCTCAG,binding signal,FLI1,"1.4 fold enrichment (6-mer frequency, TF over GST control)"
same,binding signal,ELK1,"1.48 fold enrichment (6-mer frequency, TF over GST control)"
same,binding signal,GABPA,"1.42 fold enrichment (6-mer frequency, TF over GST control)"
same,binding signal,ERG,"1.43 fold enrichment (6-mer frequency, TF over GST control)"
same,binding signal,ELF1,"1.45 fold enrichment (6-mer frequency, TF over GST control)"
same,binding signal,EHF,"1.43 fold enrichment (6-mer frequency, TF over GST control)"
same,binding signal,SPI1,"1.55 fold enrichment (6-mer frequency, TF over GST control)"
same,binding signal,SPIB,"1.39 fold enrichment (6-mer frequency, TF over GST control)"
same,binding signal,ELK3,"1.39 fold enrichment (6-mer frequency, TF over GST control)"
same,binding signal,FEV,"1.37 fold enrichment (6-mer frequency, TF over GST control)"
same,binding signal,ETV5,"1.33 fold enrichment (6-mer frequency, TF over GST control)"
same,binding signal,HSF1,"1.4 fold enrichment (6-mer frequency, TF over GST control)"
same,binding signal,SPIC,"1.16 fold enrichment (6-mer frequency, TF over GST control)"
same,binding signal,ELF4,"1.36 fold enrichment (6-mer frequency, TF over GST control)"
same,binding signal,ELK4,"1.34 fold enrichment (6-mer frequency, TF over GST control)"
same,binding signal,ETV2,"1.37 fold enrichment (6-mer frequency, TF over GST control)"
same,binding signal,ELF3,"1.37 fold enrichment (6-mer frequency, TF over GST control)"
same,binding signal,CRX,"1.46 fold enrichment (6-mer frequency, TF over GST control)"
same,binding signal,ETV1,"1.33 fold enrichment (6-mer frequency, TF over GST control)"
